# Laboratory results reported in publication PMC4336329 (PLoS ONE, 2015).
# In all, about 310,000 compounds went through this assay and about 14,000 (4.5%) showed an effect of 50% or more. Effects have a minus sign here. The entries come from a sample that favours strong results as a whole.
# Biological target: human ether-à-go-go-related gene (hERG) potassium channel (human, UniProt Q12809)
# Assay: primary screen, population patch clamp on CHO cells stably expressing hERG; higher = less effect of the substance
# 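Note: peak tail current of the secondary pulse compared with the same well before compound.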
# Sequence of human ether-à-go-go-related gene (hERG) potassium channel (Q12809 whole entry, looked up): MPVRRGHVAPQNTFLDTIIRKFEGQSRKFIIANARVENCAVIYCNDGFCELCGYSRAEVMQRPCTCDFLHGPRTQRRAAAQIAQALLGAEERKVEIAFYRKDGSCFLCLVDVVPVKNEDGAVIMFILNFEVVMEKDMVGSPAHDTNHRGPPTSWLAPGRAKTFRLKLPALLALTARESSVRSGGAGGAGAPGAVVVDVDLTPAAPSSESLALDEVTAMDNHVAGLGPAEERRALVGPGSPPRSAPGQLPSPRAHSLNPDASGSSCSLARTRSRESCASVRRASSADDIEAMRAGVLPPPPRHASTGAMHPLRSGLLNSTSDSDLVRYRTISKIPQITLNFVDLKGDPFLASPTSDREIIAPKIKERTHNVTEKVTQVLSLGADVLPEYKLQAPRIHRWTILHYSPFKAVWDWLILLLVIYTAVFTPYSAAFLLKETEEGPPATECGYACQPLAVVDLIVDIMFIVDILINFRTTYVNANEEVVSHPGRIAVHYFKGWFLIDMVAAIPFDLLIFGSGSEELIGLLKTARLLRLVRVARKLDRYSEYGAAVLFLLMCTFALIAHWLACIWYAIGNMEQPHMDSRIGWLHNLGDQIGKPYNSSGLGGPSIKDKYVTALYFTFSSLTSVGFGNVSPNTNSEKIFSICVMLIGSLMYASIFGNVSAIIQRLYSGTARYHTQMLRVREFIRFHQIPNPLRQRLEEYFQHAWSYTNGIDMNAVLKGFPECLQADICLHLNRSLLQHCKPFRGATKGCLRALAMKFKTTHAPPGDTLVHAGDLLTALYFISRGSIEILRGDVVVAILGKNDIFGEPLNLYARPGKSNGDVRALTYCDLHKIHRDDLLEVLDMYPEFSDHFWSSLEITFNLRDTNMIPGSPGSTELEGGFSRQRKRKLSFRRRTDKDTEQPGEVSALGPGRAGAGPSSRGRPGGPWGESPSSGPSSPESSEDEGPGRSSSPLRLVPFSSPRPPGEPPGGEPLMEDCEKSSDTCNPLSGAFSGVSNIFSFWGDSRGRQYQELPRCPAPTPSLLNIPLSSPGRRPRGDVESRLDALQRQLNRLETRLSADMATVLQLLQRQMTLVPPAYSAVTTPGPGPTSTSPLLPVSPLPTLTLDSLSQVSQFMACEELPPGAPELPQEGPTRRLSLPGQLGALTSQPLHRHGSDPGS
row,SMILES,"hERG current change (%, negative = inhibition) at 10uM [%]"
1,O=C(Nc1ccccc1)C1=C(O)CC(c2ccoc2)CC1=Nc1ccccc1 (stereo not shown),15
2,Cc1cc(C)c(OC2(c3ccccc3)OC(=O)c3ccccc32)c(C)c1 (stereo not shown),-5.57
3,O=C(CCc1ccccc1)Nc1ccc(S(=O)(=O)N2CCOCC2)cc1,-28.1
4,O=C(COC(=O)C1CCN(S(=O)(=O)c2cccc3cccnc23)CC1)c1ccc([N+](=O)[O-])cc1,13.1
5,O=c1c2[nH]c3cccc(Cl)c3c2ncn1CCN1CCCCC1,-21.9
6,Cc1ccc(SCC(=O)Nc2oc(C)c3c(C)n[nH]c(=O)c23)cc1C,-27.6
7,Cc1ccc(S(=O)(=O)N2CCCC2)cc1C(=O)NCc1ccccc1CN1CCCC1,-52.3
8,NS(=O)(=O)c1ccc(NC(=O)/C=C/c2ccccc2Cl)cc1,9.54
9,COc1ccccc1C(=O)Nc1ccnn1C1CCN(C2CCSCC2)CC1,-70.9
10,COc1ccc(NC(=O)c2ccc(Cl)nc2)cc1S(=O)(=O)N1CCOCC1,-10.5
11,Cc1ccccc1Cn1c(=O)n(Cc2ccco2)c(=O)c2ccccc21,2.24
12,CCCCN(CCCC)CCNC(=O)c1cn(C)c2ccc(S(=O)(=O)N3CCCC3)cc2c1=O,-57.9
13,CN(C(=O)COC(=O)CNS(=O)(=O)/C=C/c1ccccc1)C1CCS(=O)(=O)C1 (stereo not shown),23.3
14,COc1ccc(CC(=O)NC(C)CCc2ccccc2)cc1 (stereo not shown),5.43
15,CN(C(=O)CSc1nc2c(cnn2-c2ccccc2)c(=O)[nH]1)C1CCS(=O)(=O)C1 (stereo not shown),16.1
16,CCCC(=O)NNC(=O)Nc1ccccc1,19.8
17,Cc1cc(C(=O)NCCCN2CCN(C3CCCCC3)CC2)n(-c2ccccc2)n1,2.76
18,CC(=O)Oc1ccc(/C(C)=N\N2CCN(Cc3ccc(Cl)cc3)CC2)cc1,-36.8
19,CN(C)CCC#CC(O)(c1ccccc1)c1ccccc1,-32.1
20,O=C(CCCSc1nc2ccccc2[nH]1)N1CCN(c2ccccc2)CC1,-60.2

row,SMILES,"hERG current change (%, negative = inhibition) at 10uM [%]"
1,COc1ccc(SC[C@H](Cc2ccccc2)N2CCN(C)CCC2=O)cc1,-52.2
2,Cl.c1ccc2c(Nc3nc(N4CCOCC4)c4ccccc4n3)cccc2c1,-6.79
3,Br.N=c1n(CC(=O)c2ccc([N+](=O)[O-])cc2)c2ccccc2n1Cc1ccc(Cl)cc1,-14.3
4,CC(=O)COC(=O)C1CCN(S(=O)(=O)c2cc([N+](=O)[O-])ccc2Cl)CC1,-51.8
5,O=C(CSc1nnnn1-c1cccc2ccccc12)N1CCOCC1,-25
6,O=C(COc1ccc(F)cc1)NCC1(N2CCOCC2)CCCCC1,-27.9
7,COc1ccc(OC)c(-n2c(SCC(C)=O)nnc2-c2cccc(S(=O)(=O)N(C)C)c2)c1,-16.9
8,COc1ccc(C(=O)Oc2coc(CSc3nnc(NC(=O)c4cccs4)s3)cc2=O)cc1,24.2
9,CC(=O)c1cccc(CN2CCC(n3nccc3NC(=O)c3ccc4c(c3)OCO4)CC2)c1,-7.62
10,CCCn1c(NCc2cccc(OC)c2OC)nc2ccccc21,-13.9
11,CCOC(=O)C1=C(c2ccccc2)NC(SCC(=O)NC2CCCCC2)=C(C#N)C1c1ccco1 (stereo not shown),-1.35
12,COc1cc(SC)ccc1C(=O)N1CCCCCC1,17.3
13,O=C(c1cc(COc2ccc(-n3cncn3)cc2)on1)N1CCCC1,-12
14,C/C(=N\NC(=O)c1cccc(S(=O)(=O)N2CCOCC2)c1)c1ccc(O)cc1,11.4
15,O=C(COc1ccc(-n2cnnn2)cc1)Nc1ccccc1OC(F)F,4.44
16,O=C(NCCC1CCCCN1S(=O)(=O)c1cccs1)C(=O)Nc1ccccc1 (stereo not shown),-10.1
17,CC(=O)Nc1ccc(S(=O)(=O)Nc2cc3c(cc2C(C)=O)OCO3)cc1,20.7
18,O=C1COc2ccc(C(=O)CSc3nnc(NCc4ccccc4)s3)cc2N1,-9.48
19,Cn1cc(SCC(=O)Nc2nc3ccccc3s2)c2ccccc21,-5.6
20,CCCOc1ccc(S(=O)(=O)NCCN2CCOCC2)c2ccccc12,-23.3

row,SMILES,"hERG current change (%, negative = inhibition) at 10uM [%]"
1,O=C1N(Cc2cccc(Cl)c2)C[C@@H]2C[C@@H](c3ccco3)N3CCC[C@@]123,-25.9
2,COc1ccc(N2CCN(C(=O)CN3CCN(C(c4ccccc4)c4ccccc4)CC3)CC2)cc1.Cl,-46
3,CCOC(=O)/C(C)=N/NC(=O)c1cccc([N+](=O)[O-])c1,7.04
4,COc1ccc(N2CCN(C(=O)c3ccc(F)cc3)CC2)c([N+](=O)[O-])c1,-70.1
5,CCN(CC)CCCCN1c2ccccc2Sc2ccccc21.Cl,-61.7
6,Cc1cc(C)cc(NC(=O)COc2coc(CN3CCc4ccccc43)cc2=O)c1,2.85
7,O=[N+]([O-])c1ccc(N2CCN(CCO)CC2)cc1Sc1nc2ccccc2[nH]1,-12.4
8,Cc1c(-c2cc[n+]([O-])cc2)oc2ccc(Br)cc2c1=O,-54.2
9,CCC(CC)CN1C(N(C)C)=NC[C@@H]1CC(C)C,-4.65
10,COC(=O)CN(c1ccc(C)cc1)S(=O)(=O)c1ccc(F)cc1,-19.9
11,O=C(COc1ccc2c(c1)OCO2)Nc1cccc(F)c1,19.8
12,CC1CCCCN1CCNC(=O)C1CCCN(c2ncnc3c2nc2n3CCCCC2)C1 (stereo not shown),-14.3
13,CCCCNC(=O)[C@H](CSCc1ccccc1)N1Cc2ccccc2C1=O,-68.5
14,COc1ccccc1N1CCN(C2CCN(C3CCC(c4ccccc4)CC3)CC2)CC1.O=C(O)C(=O)O (stereo not shown),-74.1
15,COc1ccccc1NC(=O)Nc1nc(CC(=O)NCc2ccc(F)cc2)cs1,-11.4
16,O=C(NCCSc1ccccc1)c1ccc(Br)cc1,13.5
17,Cc1ccc(NC2=C(Cl)C(=O)OC2OC(=O)c2ccco2)cc1 (stereo not shown),-42.2
18,COCCN1CN=C(Nc2nc3ccccc3o2)NC1,13.5
